From article PMC7862700, “An all-to-all approach to the identification of sequence-specific readers for epigenetic DNA modifications on cytosine” come the findings set out here.

Assay in all cases: DAPPL (digital affinity profiling via proximity ligation, sequencing); 10 mM Tris-HCl pH 7.5, 50 mM NaCl, 1 mM DTT, 4% glycerol, room temperature, 30 min; GST-TFs on glutathione beads, 16-mer random dsDNA library, 0.1% formaldehyde crosslink after washing; high values mean tight binding
The target of one test is T1, FLI1 (Homo sapiens, UniProt Q01543 1-452).
T1 sequence: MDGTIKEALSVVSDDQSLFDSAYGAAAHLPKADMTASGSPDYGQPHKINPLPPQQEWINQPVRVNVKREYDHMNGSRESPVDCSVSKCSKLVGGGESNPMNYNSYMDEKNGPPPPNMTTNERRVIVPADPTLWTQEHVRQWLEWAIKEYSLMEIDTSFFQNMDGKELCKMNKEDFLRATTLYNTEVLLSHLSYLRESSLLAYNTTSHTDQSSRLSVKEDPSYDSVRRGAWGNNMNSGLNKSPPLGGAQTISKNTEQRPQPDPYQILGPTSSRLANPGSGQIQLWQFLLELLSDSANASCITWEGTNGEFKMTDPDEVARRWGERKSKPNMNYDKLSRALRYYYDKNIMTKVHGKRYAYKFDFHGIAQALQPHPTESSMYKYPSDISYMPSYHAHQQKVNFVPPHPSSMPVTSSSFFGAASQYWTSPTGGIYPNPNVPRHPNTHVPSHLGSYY
As to conditions: protein: recombinant; tags: N-terminal GST; dsDNA, one strand shown. An outline of the steps:
(§1)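 Each value of binding signal is a hexamer's read frequency for a factor divided by the same hexamer's frequency in the tag-only sample. Barcoded, bead-captured GST fusions of human transcription factors made in yeast were pooled with that sample and incubated with 200 nmole of a random double-stranded 16-mer DNA library in Tris/NaCl/DTT/glycerol buffer at room temperature for 30 min. Washing, 0.1% formaldehyde crosslinking, proximity ligation, PCR and Illumina NextSeq500 sequencing followed.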

A further test deals with T2, ELK1 (Homo sapiens, UniProt P19419 1-428).
T2 sequence: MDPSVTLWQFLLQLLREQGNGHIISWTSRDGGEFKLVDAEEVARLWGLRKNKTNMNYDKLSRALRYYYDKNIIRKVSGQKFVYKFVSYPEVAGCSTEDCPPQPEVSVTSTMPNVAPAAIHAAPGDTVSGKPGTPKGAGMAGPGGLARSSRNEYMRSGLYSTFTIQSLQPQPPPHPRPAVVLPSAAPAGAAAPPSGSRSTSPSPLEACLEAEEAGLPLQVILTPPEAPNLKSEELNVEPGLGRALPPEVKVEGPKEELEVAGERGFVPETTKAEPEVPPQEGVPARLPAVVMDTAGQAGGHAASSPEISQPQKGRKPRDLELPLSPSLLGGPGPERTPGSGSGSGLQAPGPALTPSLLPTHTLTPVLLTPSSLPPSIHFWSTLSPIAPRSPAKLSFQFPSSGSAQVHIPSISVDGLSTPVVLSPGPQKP
As to conditions: protein: recombinant; tags: N-terminal GST; dsDNA, one strand shown. An outline of the steps:
as §1

The target of the next test is T3, GABPA (Homo sapiens, UniProt Q06546 1-454).
T3 sequence: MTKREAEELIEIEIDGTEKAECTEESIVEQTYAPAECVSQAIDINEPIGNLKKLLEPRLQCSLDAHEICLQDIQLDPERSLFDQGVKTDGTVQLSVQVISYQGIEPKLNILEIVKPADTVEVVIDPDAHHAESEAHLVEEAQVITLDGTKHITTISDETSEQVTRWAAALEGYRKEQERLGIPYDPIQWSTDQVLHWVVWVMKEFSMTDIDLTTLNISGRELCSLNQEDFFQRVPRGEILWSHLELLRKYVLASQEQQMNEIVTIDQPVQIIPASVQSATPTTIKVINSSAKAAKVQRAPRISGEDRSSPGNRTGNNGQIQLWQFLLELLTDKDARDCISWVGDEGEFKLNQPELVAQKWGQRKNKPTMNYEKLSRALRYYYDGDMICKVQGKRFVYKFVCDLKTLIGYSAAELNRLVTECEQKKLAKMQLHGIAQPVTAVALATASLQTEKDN
As to conditions: protein: recombinant; tags: N-terminal GST; dsDNA, one strand shown. An outline of the steps: as §1

Another test concerns the target T4, ERG (Homo sapiens, UniProt P11308 1-479).
T4 sequence: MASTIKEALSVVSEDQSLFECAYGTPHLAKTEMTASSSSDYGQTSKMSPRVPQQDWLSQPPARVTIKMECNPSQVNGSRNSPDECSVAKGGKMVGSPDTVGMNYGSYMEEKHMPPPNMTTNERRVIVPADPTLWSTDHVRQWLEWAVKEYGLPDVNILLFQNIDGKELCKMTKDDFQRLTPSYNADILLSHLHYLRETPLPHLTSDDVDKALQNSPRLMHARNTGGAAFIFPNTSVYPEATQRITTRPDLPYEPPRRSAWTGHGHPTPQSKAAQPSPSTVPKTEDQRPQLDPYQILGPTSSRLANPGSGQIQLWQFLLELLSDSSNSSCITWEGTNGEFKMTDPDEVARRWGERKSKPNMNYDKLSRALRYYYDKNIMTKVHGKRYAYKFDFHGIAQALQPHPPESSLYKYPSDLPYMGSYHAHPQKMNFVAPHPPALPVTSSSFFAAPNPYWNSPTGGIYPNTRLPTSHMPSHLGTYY
As to conditions: protein: recombinant; tags: N-terminal GST; dsDNA, one strand shown. In a few lines:
as §1

The next test deals with ELF1 (Homo sapiens, UniProt P32519 1-619). The settings on record: protein: recombinant; tags: N-terminal GST; dsDNA, one strand shown. An outline of the steps: as §1
For a further test, the target named is T5, EHF (Homo sapiens, UniProt Q9NZC4 1-300).
T5 sequence: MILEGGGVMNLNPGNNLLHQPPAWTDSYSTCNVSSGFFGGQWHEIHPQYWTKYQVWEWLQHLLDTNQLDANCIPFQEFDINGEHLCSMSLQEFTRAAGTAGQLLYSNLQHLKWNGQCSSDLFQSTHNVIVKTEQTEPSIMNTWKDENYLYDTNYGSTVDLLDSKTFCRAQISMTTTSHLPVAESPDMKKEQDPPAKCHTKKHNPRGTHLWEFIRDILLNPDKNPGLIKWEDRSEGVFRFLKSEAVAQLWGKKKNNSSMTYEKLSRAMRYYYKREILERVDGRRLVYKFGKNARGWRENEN
As to conditions: protein: recombinant; tags: N-terminal GST; dsDNA, one strand shown. An outline of the steps:
as §1

The target of a further test is SPI1 (Homo sapiens, UniProt P17947 1-270). The settings on record: protein: recombinant; tags: N-terminal GST; dsDNA, one strand shown. In a few lines:
as §1

For the next test, the target named is SPIB (Homo sapiens, UniProt Q01892 1-262). The settings on record: protein: recombinant; tags: N-terminal GST; dsDNA, one strand shown. In a few lines:
as §1

The next test concerns the target T6, ELK3 (Homo sapiens, UniProt P41970 1-407).
T6 sequence: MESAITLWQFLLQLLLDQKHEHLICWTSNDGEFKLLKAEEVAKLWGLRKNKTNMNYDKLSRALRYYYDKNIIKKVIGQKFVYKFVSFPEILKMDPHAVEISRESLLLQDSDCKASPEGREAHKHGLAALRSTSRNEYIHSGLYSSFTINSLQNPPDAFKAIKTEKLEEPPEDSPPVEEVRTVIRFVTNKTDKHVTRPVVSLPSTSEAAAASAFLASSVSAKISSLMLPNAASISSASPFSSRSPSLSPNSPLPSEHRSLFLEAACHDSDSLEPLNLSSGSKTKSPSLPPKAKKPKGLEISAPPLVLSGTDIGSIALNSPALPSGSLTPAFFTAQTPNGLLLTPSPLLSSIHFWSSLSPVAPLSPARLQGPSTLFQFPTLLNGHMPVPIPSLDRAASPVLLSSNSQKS
As to conditions: protein: recombinant; tags: N-terminal GST; dsDNA, one strand shown. In a few lines:
as §1

In another test the target is T7, FEV (Homo sapiens, UniProt Q99581 1-238).
T7 sequence: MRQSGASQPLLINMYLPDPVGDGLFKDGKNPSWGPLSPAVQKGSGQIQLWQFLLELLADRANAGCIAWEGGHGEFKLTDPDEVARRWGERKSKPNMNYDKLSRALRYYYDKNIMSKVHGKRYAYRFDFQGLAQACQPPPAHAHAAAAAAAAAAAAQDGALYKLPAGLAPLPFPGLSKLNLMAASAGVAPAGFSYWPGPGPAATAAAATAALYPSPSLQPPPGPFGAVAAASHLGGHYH
The settings on record: protein: recombinant; tags: N-terminal GST; dsDNA, one strand shown. In a few lines:
as §1

The target in another test is ETV5 (Homo sapiens, UniProt P41161 1-510). The settings on record: protein: recombinant; tags: N-terminal GST; dsDNA, one strand shown. An outline of the steps:
as §1

The next test has as its target HSF1 (Homo sapiens, UniProt Q00613 1-529). As to conditions: protein: recombinant; tags: N-terminal GST; chain copies: 3; dsDNA, one strand shown. In a few lines: as §1
For a further test, the target named is T8, SPIC (Homo sapiens, UniProt Q8N5J4 1-248).
T8 sequence: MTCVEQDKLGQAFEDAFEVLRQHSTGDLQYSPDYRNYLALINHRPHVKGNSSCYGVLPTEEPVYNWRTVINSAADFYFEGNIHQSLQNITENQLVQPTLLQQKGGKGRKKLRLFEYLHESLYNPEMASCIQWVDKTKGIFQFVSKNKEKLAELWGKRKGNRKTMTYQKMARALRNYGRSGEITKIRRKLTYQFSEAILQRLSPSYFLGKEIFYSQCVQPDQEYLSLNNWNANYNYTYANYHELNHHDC
The settings on record: protein: recombinant; tags: N-terminal GST; dsDNA, one strand shown. In a few lines: as §1

In the next test the target is ELF4 (Homo sapiens, UniProt Q99607 1-663). The settings on record: protein: recombinant; tags: N-terminal GST; dsDNA, one strand shown. An outline of the steps:
as §1

In the next test the target is T9, ELK4 (Homo sapiens, UniProt P28324-2 1-405).
T9 sequence: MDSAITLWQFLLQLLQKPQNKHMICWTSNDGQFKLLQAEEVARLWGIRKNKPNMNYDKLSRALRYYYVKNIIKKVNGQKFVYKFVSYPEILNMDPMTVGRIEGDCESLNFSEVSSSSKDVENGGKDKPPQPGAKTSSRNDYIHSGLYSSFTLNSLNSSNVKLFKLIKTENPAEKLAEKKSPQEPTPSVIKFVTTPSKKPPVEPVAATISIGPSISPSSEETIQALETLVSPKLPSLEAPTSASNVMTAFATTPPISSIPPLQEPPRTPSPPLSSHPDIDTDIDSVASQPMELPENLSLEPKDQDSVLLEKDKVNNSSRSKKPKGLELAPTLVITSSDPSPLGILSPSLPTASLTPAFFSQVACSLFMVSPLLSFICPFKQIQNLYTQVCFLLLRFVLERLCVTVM
As to conditions: protein: recombinant; tags: N-terminal GST; dsDNA, one strand shown. An outline of the steps: as §1

Another test has as its target T10, ETV2 (Homo sapiens, UniProt O00321 1-342).
T10 sequence: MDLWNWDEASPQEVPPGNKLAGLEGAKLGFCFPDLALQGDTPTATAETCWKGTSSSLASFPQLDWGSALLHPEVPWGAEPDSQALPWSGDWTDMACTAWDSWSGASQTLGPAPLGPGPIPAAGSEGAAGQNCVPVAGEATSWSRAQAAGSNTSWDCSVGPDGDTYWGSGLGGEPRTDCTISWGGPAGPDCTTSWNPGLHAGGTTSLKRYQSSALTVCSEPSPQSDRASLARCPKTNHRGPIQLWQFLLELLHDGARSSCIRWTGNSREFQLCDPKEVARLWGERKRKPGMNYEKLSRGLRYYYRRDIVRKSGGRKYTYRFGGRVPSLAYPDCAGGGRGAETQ
As to conditions: protein: recombinant; tags: N-terminal GST; dsDNA, one strand shown. In a few lines: as §1

Another test concerns the target T11, ELF3 (Homo sapiens, UniProt P78545 1-371).
T11 sequence: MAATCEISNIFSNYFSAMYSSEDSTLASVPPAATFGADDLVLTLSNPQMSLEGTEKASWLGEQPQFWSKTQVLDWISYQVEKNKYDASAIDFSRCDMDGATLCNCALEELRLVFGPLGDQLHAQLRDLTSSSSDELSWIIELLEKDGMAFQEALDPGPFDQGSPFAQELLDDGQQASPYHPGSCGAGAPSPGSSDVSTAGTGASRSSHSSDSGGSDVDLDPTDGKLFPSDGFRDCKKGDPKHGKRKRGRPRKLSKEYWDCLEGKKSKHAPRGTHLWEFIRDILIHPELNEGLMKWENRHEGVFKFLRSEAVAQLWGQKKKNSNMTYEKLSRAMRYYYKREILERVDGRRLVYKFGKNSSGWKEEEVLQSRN
The settings on record: protein: recombinant; tags: N-terminal GST; dsDNA, one strand shown. An outline of the steps:
as §1

Another test has as its target CRX (Homo sapiens, UniProt O43186 1-299). As to conditions: protein: recombinant; tags: N-terminal GST; dsDNA, one strand shown. An outline of the steps: as §1
Another test addresses ETV1 (Homo sapiens, UniProt P50549 1-477). As to conditions: protein: recombinant; tags: N-terminal GST; dsDNA, one strand shown. An outline of the steps:
as §1

Chain of ETV1 (P50549 whole entry): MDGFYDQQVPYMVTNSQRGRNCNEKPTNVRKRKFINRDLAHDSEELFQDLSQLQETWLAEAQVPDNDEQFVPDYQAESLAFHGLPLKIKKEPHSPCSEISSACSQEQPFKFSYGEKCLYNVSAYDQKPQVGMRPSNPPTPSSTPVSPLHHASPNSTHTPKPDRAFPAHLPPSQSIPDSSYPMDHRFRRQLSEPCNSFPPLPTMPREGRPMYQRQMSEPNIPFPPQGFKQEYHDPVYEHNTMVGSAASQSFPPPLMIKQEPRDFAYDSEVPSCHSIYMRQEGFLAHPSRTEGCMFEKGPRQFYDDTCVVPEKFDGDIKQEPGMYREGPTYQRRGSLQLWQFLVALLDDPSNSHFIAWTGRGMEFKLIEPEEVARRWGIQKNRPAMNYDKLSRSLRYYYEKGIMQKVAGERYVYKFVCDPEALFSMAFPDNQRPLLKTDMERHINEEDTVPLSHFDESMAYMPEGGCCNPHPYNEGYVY
Chain of CRX (O43186 whole entry): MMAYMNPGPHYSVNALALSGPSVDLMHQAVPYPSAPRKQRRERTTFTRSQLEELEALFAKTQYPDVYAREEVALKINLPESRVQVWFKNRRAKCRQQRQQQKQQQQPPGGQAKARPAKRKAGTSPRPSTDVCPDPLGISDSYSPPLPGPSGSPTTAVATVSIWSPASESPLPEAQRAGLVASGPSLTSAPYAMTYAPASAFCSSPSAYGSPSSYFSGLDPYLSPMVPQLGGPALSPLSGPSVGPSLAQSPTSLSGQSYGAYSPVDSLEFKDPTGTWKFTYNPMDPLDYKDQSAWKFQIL
Chain of SPIB (Q01892 whole entry): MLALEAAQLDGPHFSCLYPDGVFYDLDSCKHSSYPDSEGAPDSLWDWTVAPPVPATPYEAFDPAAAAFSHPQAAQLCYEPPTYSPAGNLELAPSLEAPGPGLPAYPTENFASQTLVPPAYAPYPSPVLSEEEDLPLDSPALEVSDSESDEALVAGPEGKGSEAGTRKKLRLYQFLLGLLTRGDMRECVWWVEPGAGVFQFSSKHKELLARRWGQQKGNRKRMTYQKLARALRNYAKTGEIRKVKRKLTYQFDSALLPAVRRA
Chain of ELF4 (Q99607 whole entry): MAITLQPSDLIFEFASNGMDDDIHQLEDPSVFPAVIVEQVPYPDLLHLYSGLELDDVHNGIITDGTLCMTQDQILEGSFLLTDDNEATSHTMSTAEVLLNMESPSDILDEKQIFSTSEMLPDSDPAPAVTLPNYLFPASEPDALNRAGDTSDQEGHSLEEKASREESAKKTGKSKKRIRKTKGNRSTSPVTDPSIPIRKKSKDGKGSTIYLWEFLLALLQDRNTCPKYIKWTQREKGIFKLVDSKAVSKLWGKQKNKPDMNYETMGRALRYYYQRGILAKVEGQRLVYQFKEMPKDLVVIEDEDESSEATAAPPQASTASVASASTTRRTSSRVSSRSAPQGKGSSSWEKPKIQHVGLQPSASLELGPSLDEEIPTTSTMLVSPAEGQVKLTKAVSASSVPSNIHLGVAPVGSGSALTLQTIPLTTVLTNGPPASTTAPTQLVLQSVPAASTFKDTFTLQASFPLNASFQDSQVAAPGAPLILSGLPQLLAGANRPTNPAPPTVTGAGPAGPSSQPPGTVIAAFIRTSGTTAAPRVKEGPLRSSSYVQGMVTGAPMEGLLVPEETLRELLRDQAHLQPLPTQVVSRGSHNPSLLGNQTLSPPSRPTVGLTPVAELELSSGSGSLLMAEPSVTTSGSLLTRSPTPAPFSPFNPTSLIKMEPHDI
Chain of ELF1 (P32519 whole entry): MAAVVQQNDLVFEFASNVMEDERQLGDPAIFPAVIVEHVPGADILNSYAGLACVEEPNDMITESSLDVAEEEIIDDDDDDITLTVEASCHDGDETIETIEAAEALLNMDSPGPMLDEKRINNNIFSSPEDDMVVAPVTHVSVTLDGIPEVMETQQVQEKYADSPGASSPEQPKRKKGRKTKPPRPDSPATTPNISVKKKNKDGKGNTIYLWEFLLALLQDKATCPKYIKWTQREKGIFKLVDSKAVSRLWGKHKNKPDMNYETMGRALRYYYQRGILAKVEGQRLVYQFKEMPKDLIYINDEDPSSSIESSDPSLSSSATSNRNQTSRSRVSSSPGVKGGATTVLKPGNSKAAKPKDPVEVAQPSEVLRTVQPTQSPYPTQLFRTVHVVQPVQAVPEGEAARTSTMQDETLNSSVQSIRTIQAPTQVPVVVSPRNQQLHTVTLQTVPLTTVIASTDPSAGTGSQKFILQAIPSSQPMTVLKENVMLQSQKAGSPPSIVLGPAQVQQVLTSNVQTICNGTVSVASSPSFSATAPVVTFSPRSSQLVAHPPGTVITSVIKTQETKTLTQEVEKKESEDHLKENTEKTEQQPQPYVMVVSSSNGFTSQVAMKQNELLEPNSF
Chain of HSF1 (Q00613 whole entry): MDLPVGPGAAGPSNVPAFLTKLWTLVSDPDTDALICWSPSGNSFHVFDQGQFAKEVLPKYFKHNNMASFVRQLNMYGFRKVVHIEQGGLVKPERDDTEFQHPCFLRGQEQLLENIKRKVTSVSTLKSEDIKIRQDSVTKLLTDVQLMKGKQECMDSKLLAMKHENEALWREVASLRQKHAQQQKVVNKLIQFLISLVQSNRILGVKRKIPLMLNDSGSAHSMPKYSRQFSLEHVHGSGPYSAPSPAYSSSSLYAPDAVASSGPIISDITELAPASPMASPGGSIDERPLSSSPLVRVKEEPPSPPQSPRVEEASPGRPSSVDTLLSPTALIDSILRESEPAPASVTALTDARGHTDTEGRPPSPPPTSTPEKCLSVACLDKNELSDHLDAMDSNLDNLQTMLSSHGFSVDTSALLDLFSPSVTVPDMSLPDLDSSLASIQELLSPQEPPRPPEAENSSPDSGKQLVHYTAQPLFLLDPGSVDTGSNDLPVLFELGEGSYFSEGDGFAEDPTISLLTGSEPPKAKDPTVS
Chain of ETV5 (P41161 whole entry): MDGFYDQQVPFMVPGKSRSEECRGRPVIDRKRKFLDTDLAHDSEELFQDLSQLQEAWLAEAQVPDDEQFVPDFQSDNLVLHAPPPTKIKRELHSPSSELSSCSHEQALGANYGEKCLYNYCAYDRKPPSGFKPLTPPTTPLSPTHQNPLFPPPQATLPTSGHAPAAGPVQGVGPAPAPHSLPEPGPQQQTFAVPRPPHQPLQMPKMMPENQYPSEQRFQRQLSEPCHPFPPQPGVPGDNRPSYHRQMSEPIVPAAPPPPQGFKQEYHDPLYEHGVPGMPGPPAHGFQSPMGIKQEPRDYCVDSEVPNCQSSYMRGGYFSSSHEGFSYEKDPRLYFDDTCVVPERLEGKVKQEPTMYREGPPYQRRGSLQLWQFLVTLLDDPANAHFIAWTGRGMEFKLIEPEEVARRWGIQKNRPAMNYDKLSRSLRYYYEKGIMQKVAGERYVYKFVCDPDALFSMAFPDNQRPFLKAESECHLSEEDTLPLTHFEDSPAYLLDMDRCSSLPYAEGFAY

As to TGACAA, the binding signal was 1.18 fold enrichment (6-mer frequency, TF over GST control) with FLI1; 1.19 fold enrichment (6-mer frequency, TF over GST control) with ELK1; 1.32 fold enrichment (6-mer frequency, TF over GST control) with GABPA; 1.28 fold enrichment (6-mer frequency, TF over GST control) with ERG; 1.38 fold enrichment (6-mer frequency, TF over GST control) with ELF1; 1.21 fold enrichment (6-mer frequency, TF over GST control) in the test with EHF. The binding signal in the test with SPI1 was 1.25 fold enrichment (6-mer frequency, TF over GST control); in the test with SPIB, 1.14 fold enrichment (6-mer frequency, TF over GST control); with ELK3, 1.12 fold enrichment (6-mer frequency, TF over GST control); with FEV it was 1.22 fold enrichment (6-mer frequency, TF over GST control); in the test with ETV5, 1.22 fold enrichment (6-mer frequency, TF over GST control); with HSF1 it was 1.06 fold enrichment (6-mer frequency, TF over GST control). Besides, the binding signal with SPIC is 1.11 fold enrichment (6-mer frequency, TF over GST control); with ELF4 it was 1.26 fold enrichment (6-mer frequency, TF over GST control); with ELK4, 1.2 fold enrichment (6-mer frequency, TF over GST control); in the test with ETV2, 1.14 fold enrichment (6-mer frequency, TF over GST control); with ELF3, 1.3 fold enrichment (6-mer frequency, TF over GST control); with CRX it was 1.05 fold enrichment (6-mer frequency, TF over GST control). The binding signal in the test with ETV1 is 1.25 fold enrichment (6-mer frequency, TF over GST control).
